Assay results taken from the supplement of paper PMC6135742.
Counter-ions that a name gives are not always drawn. In all, about 2,600 compounds were measured (“MBP+ mature oligodendrocyte number relative to DMSO vehicle control”: median about -0.34, highest 2% from about 13 on). This is one part of a sample in which the highest values are shown more often than they occur.

These molecules were tested on jimpy (Plp1 jimpy) mouse iPSC-derived oligodendrocyte progenitor cells (assay: MBP+ mature oligodendrocyte number relative to DMSO vehicle control (SDs above negative control mean); higher = more surviving jimpy oligodendrocytes (rescue)). Settings: 10 µM; 3 days.
Protocol: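 Primary phenotypic screen of >3,000 bioactive compounds (Selleck L1700 and Sigma LO1280 libraries) at a single dose of 10 µM. Compounds were added to jimpy (Plp1 mutant) mouse iPSC-derived OPCs at the start of thyroid hormone-induced oligodendrocyte differentiation, one well per compound in 384-well plates. After 3 days cells were stained for MBP, Sox10 and DAPI and imaged with an Operetta system. MBP+ oligodendrocyte number and total cell number were expressed as the number of SDs above the mean of the DMSO negative control on the same plate (n=16 control wells per plate). Hits were defined as >=4 SD for oligodendrocytes and >=2 SD for total cells.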
In the case of `OC1CCCCC1N1CCC(c2ccccc2)CC1` (racemic) [(±)-Vesamicol hydrochloride], the “MBP+ mature oligodendrocyte number” value was 15.7.
For `Cc1ccc2c(c1)C1(CCN(CCc3nc(-c4ccccc4)oc3C)CC1)OC(=O)N2`, the “MBP+ mature oligodendrocyte number” value was -2.6.
In the case of `CCS(=O)(=O)Nc1cccc(C(=C2CCCCC2)c2cnc[nH]2)c1`, the “MBP+ mature oligodendrocyte number” value was 2.51.
`COc1ccc2c(c1OC)C(=O)OC2C1c2cc3c(cc2CCN1C)OCO3` (single isomer, unassigned; (+)) [(+)-Hydrastine] was tested, and the “MBP+ mature oligodendrocyte number” value was 1.13.
`CC(C)Oc1cccnc1N(C)C1CCN(Cc2ccccc2)CC1` was tested, and the “MBP+ mature oligodendrocyte number” value was 19.1.
In the case of `CN1CC[C@@]2(C)c3cc(O)ccc3N(C)C12` (single isomer, unassigned; (-)) [(-)-Eseroline fumarate], the “MBP+ mature oligodendrocyte number” value was -1.28.
For `CO[C@H]1CC[C@@H](O[C@H]2C[C@H]([C@]3(C)CC[C@]4(C[C@H](O)[C@@H](C)[C@@H]([C@@H](C)/C=C(\C)C(=O)[C@H](C)C[C@H](C)C(=O)O)O4)O3)O[C@]3(O[C@@H]([C@H]4O[C@@](O)(CO)[C@H](C)C[C@@H]4C)C[C@@H]3C)[C@@H]2C)O[C@@H]1C` [Nanchangmycin], the “MBP+ mature oligodendrocyte number” value was < -6.7.
In the case of `NC(=O)c1ccc(OCC(O)CN2CC=C(c3ccc(F)cc3)CC2)cc1` (stereo not given), the “MBP+ mature oligodendrocyte number” value was 13.9.
In the case of `C[N+]1(C)[C@@H]2CC(OC(=O)[C@H](CO)c3ccccc3)C[C@H]1[C@@H]1O[C@@H]12` (single isomer, unassigned; (-)) [(-)-Scopolamine methyl nitrate], the “MBP+ mature oligodendrocyte number” value was 0.539.
`CN1CC[C@]2(CCN3CCc4c(oc5ccccc45)[C@@H]3C2)N(C)C1=O` was tested, and the “MBP+ mature oligodendrocyte number” value was 1.72.
In the case of `CCCC[N+]1(C)[C@@H]2C[C@@H](OC(=O)[C@H](CO)c3ccccc3)C[C@H]1[C@@H]1O[C@@H]12` (single isomer, unassigned; (-)) [(-)-Scopolamine,n-Butyl-, bromide], the “MBP+ mature oligodendrocyte number” value was -0.925.
With `CC(N)Cc1cccc(C(F)(F)F)c1` (single isomer, unassigned; (+)) [(+)-Norfenfluramine hydrochloride] the “MBP+ mature oligodendrocyte number” value was 0.753.
With `N[C@]1(C(=O)O)CC[C@H](C(=O)O)C1` (racemic) [trans-(±)-ACPD] the “MBP+ mature oligodendrocyte number” value was 0.981.
`CC(=O)OCC1=C(C(=O)[O-])N2C(=O)[C@@H](NC(=O)CCC[C@@H](N)C(=O)[O-])[C@H]2SC1.[Zn+2]` [Cephalosporin C zinc salt] was tested, and the “MBP+ mature oligodendrocyte number” value was -0.943.
With `COc1ccc2[nH]c3c(c2c1)CCNC3` [6-Methoxy-1,2,3,4-tetrahydro-9H-pyrido[3,4b] indole] the “MBP+ mature oligodendrocyte number” value was -0.315.
